Rows were chosen to be rich in hits. Some 3.4% of all compounds tested hit in one or more screens of this group.
USP28 block – blocks human USP28 ubiquitin-rhodamine cleavage; inhibition, % at 25 µM; purified USP28, Ub-rhodamine cleavage fluorescence, 30 min; AID 1645857; 47,000 tested, 3% active
OTUD3 inh – inhibitors of human OTUD3 deubiquitinase; 47,000 tested, 0.7% active; purified OTUD3, Ub-rhodamine fluorescence, 2 h; inhibition, % at 25 µM
Target sequence (Q5T2D3 whole entry, looked up): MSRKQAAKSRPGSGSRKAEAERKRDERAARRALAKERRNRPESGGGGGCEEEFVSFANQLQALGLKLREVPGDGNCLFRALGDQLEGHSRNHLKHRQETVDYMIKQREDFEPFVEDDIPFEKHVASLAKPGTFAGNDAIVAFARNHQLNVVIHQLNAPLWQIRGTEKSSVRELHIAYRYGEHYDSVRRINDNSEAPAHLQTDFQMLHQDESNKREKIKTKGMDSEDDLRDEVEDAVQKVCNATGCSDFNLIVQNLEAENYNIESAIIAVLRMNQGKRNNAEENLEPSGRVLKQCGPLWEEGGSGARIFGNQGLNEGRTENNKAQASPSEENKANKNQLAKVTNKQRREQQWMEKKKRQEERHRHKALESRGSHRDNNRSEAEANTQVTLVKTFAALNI
* = called active by the depositor. Rule as the data show it: active = inhibition above about 30%; inactive = the rest.

`O=C(c1cc(-c2ccccn2)n[nH]1)N1CCC(C(=O)N2CC=C(c3ccccc3)CC2)CC1` gave USP28 block -12 and OTUD3 inh 0.
`CC1(C)Cc2c(sc3nc(SCC(=O)Nc4ccccc4)nc(N)c23)CO1` gave USP28 block 31* and OTUD3 inh -35.
COc1cccc(CC(NC(C)=O)C(=O)NC2CCN(C(=O)c3cnccn3)CC2)c1OC (stereo unspecified) was read as USP28 block 0 and OTUD3 inh -2.
`CC(=O)N1CCOc2cc(S(=O)(=O)N3CCCC3c3cc(C(C)C)on3)ccc21` (stereo unspecified) gave USP28 block 40* and OTUD3 inh 6.
COc1cc(C(=O)OCc2csc(-c3ccccc3)n2)cc(Cl)c1OC was read as USP28 block -6 and OTUD3 inh 8.
CC(=O)C1=C(O)[C@@]2(O)C(=O)c3c(c(C)c4ccc(C)c(O)c4c3O)C[C@H]2[C@@H](N)C1=O was read as USP28 block 66* and OTUD3 inh 51*.
`Cc1cc(C#N)c2c(C)ccc(C(C)C)cc1-2` gave USP28 block 58* and OTUD3 inh 17.
Screening COc1ccc(/C=C/C(=O)Nc2ccccc2C#N)cc1 returned OTUD3 inh 0.
For COc1ccc(CC(=O)Nc2nc3c(s2)CCC3)cc1 the results were USP28 block 22 and OTUD3 inh 5.
Screening COc1ccccc1NS(=O)(=O)c1ccc(C(=O)NCc2ccc(S(N)(=O)=O)cc2)cc1 returned USP28 block 16 and OTUD3 inh 8.
`O=C(NCCc1ccccc1)c1nnn(Cc2cccc(Cl)c2)c1-n1cccc1` gave USP28 block 78* and OTUD3 inh -26.
Screening CC1c2cc3c(cc2CCN1C(=O)c1ccc(-c2ccccc2)cc1)OCCCO3 (stereo unspecified) returned USP28 block 9 and OTUD3 inh -1.
Screening Cc1c(C)n(-c2ccccc2)c2ncn(CC(=O)NCc3ccc(F)cc3)c(=O)c12 returned USP28 block -3 and OTUD3 inh -1.
O=C(CCCn1c(=O)c2ccccc2n(Cc2cc(=O)n3ccccc3n2)c1=O)NCc1ccco1 was read as USP28 block -1 and OTUD3 inh 1.
For COc1ccc(NS(=O)(=O)c2cc(OC)ccc2NC(=O)c2cc3c(s2)CCC3)cc1 the results were USP28 block 0 and OTUD3 inh 7.
For Cc1ccc(Cn2c(SCc3ccccc3C#N)nc3ccccc3c2=O)cc1 the results were USP28 block -84 and OTUD3 inh -60.
Screening CS(=O)(=O)c1ccc(-c2nnc(NC(=O)c3ccco3)o2)cc1 returned USP28 block 9 and OTUD3 inh 10.
`CC1(C)CC(=O)[C@]2(C)CC[C@]3(C)C(=CC[C@@H]4[C@@]5(C)CC[C@H](O)[C@](C)(CO)[C@@H]5CC[C@]43C)[C@@H]2C1` gave USP28 block -5 and OTUD3 inh 0.
CN1CCN(Cc2cccnc2)C(=O)C12CCN(Cc1ccc[nH]1)CC2 was read as USP28 block 55* and OTUD3 inh 6.
Screening COc1ccc(NC(=O)CNC(=O)c2ccc3nc(-n4cccc4)sc3c2)cc1 returned USP28 block 17 and OTUD3 inh 32*.
CCc1ccc(NS(=O)(=O)c2ccc(-c3cnc(C)o3)cc2)cc1 was read as USP28 block 9 and OTUD3 inh 3.
Cc1noc(NS(=O)(=O)c2ccc(NC(=O)CSc3ccc4ccccc4c3)cc2)c1C was read as USP28 block 36* and OTUD3 inh 15.
O=C(NCc1ccc(F)cc1)c1cn(-c2cc(N3CCCC3)ncn2)cn1 was read as USP28 block 9 and OTUD3 inh 7.
Cc1c(O)ccc2c(=O)c(-c3cc4ccccc4o3)coc12 was read as USP28 block 4 and OTUD3 inh 6.
Screening CC(C)Cc1nc2sc3c(NCCN4CCOCC4)ncnc3c2c2c1CCC2 returned USP28 block 82* and OTUD3 inh -15.
For NS(=O)(=O)c1ccc(CNS(=O)(=O)/C=C/c2ccccc2)cc1 the results were USP28 block 57* and OTUD3 inh 16.
For O=c1oc2c3c(c(Cl)cc2c2c1CCCC2)OCN(CCc1ccc(F)cc1)C3 the results were USP28 block 6 and OTUD3 inh 7.
`COc1ccc(C2CC(=O)c3c(oc(C(=O)OC(C)C)c3C)C2)cc1` (stereo unspecified) gave USP28 block -1 and OTUD3 inh 3.
COc1nn(C)cc1C(=O)N1CCC(C(=O)Nc2ccc(Br)cc2F)CC1 was read as USP28 block 45* and OTUD3 inh -1.
For O=C(COc1ccc(C2CCCCC2)cc1)Nc1ccc2oc(-c3cccnc3)nc2c1 the results were USP28 block -9 and OTUD3 inh -11.
`CCn1c(NC(=O)C2CCCCC2)c(-c2ccccc2)c(=O)c2ccccc21` gave USP28 block -1 and OTUD3 inh -4.
For CCCn1c(=O)c2sccc2n2c(CCC(=O)NCCc3c[nH]c4ccccc34)nnc12 the results were USP28 block -2 and OTUD3 inh -4.
`Cc1cccc(NC(=O)c2cc3cccnc3n(C)c2=O)c1` gave USP28 block 31* and OTUD3 inh -4.
Screening COc1ccccc1N(C(=O)Nc1ccccc1)C1=NCCC1 returned USP28 block 46* and OTUD3 inh 7.
COc1c(C)c(C(O)C(C)O)c2[nH]c3ccc(CC=C(C)C)cc3c2c1O (stereo unspecified) was read as USP28 block 48* and OTUD3 inh -47.
For O=C(Cn1c(=O)n(CC2CCC(C(=O)NCCc3ccccc3)CC2)c(=O)c2ccccc21)Nc1ccccc1F (stereo unspecified) the results were USP28 block -18 and OTUD3 inh -15.
For CC(=O)O[C@@H](C/C=C(\C)C(=O)O)[C@@H](C)[C@H]1C[C@H](OC(C)=O)[C@@]2(C)C3=CC[C@H]4C(C)(C)[C@H](OC(C)=O)CC[C@]4(C)C3=CC[C@]12C the results were USP28 block 100* and OTUD3 inh 92*.
For c1ccc(-c2cnc(CSc3nc4ccccc4[nH]3)o2)cc1 the results were USP28 block -19 and OTUD3 inh -13.
For COc1ccc(CNC(=O)Cn2cnc3ccccc32)cc1OC the results were USP28 block -6 and OTUD3 inh -4.
For CCNc1nc(N2CCCCCC2)nc(-n2cnc(SC)n2)n1 the results were USP28 block 20 and OTUD3 inh 19.
`O=C(NCc1cn2cc(Cl)ccc2n1)c1ccccc1` gave USP28 block -3 and OTUD3 inh -6.
COc1ccc(C(=O)Nc2n[nH]c(C)c2-c2cccc(C)c2)c(OC)c1 was read as USP28 block 34* and OTUD3 inh 10.
O=C(Cn1cnc2ccccc2c1=O)NC1CCCC1 was read as USP28 block -3 and OTUD3 inh -7.
COc1ccc(-n2nnc(C(=O)Nc3nc(C)c(C)s3)n2)cc1 was read as USP28 block 42* and OTUD3 inh 12.
For Cc1ccc(S(=O)(=O)N(C)c2ccc(OCC(=O)Nc3ccccc3N3CCCCC3)cc2)cc1 the results were USP28 block 0 and OTUD3 inh 11.
For O=C(Nc1ccc(-c2nccs2)cc1)c1ccc(F)cc1Cl the results were USP28 block 3 and OTUD3 inh -4.
For CCOc1ccccc1NC(=O)c1nc2c(=O)[nH]c3cc(C)ccc3n2n1 the results were USP28 block -19 and OTUD3 inh -14.
`CCc1noc(C)c1C(=O)OC(C)C(=O)c1[nH]c(C)c(C(=O)OC)c1C` (stereo unspecified) gave USP28 block 14 and OTUD3 inh 8.

Assay outcomes deposited in PubChem BioAssay by Buhrlage Lab, Dana-Farber Cancer Institute and Novartis Institutes for BioMedical Research (Cambridge, Mass).
